The list is not random: actives were taken first. Their share in the collection is about 2.9%.
S1P4 agonist – activates the human S1P4 receptor; O95977; S1P4-expressing cell line, agonist reporter assay; activation, % at 4.98 µM; 0.35% of 220,000 active; in the data active means activation above about 11%;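 further: 0% = DMSO vehicle and 100% = reference agonist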
HSF-1 act – increases HSF-1 driven luciferase reporter signal | NIH3T3-HGL HSF-1 luciferase reporter, MG132, 8 h; 100% = twice DMSO control signal | activation, % at 9 µM | 1.7% of 300,000 active | AID 504408;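 active means mean replicate activation of at least 50% with a set share of replicates each reaching 50%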;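 further: 0% = median of the neutral control wells and 100% = twice that signal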
HSF1 inh – HSF1 inhibition; 0.77% of 300,000 active; activity change, negative = inhibition, % at 7.5 µM (by protocol); NIH3T3-HGL HSE-luciferase, MG132-induced, luminescence 8 h; hits give low values; AID 2098;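 active means more than half of replicate wells show activity change below -50%, luminescence cut by over half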;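 further: luciferase reports HSF-1 transcriptional activity via heat shock element; 0% = median of DMSO wells and -100% = zero luminescence signal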
S1P4 antagonist – antagonists of human S1P4 receptor | O95977 | S1P4-expressing cells, antagonist mode, reporter read-out | inhibition, % at 4.98 µM | 0.26% of 220,000 active | AID 1510; in the data active means inhibition above about 29%;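 further: 0% = wells stimulated with agonist and 100% = vehicle wells without agonist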
Hsp70 act – Hsp70 transcriptional activation, primary screen | HeLa Hsp70 promoter luciferase reporter, luminescence; scaled: vehicle 0, proteasome-inhibitor control 100% | activation, % at 10 µM | 0.04% of 200,000 active | AID 1203;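 active means activation above the mean across all tested compounds plus 3 SD, cutoff set per campaign, cut at about 5.5% in these data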;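 further: 100% = MG132 at 30 µM as the positive control and 0% = DMSO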
S1P3 antagonist – S1P3 (human) receptor antagonism; Q99500; CHO S1P3 NFAT-BLA reporter, FRET fluorescence, antagonist mode; inhibition, % at 4.98 µM; 0.27% of 170,000 active; AID 485;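 active means inhibition above the plate cutoff, the mean inhibition of test wells on that plate plus 3 SD, cut at about 28% in these data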;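 further: cells challenged with S1P at its EC80 of 0.8 µM; blue over green emission ratio from cleaved BLA substrate after 4 h stimulation; 0% = S1P-stimulated wells and 100% = unstimulated DMSO-only wells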
Target sequence (Q99500 whole entry, looked up): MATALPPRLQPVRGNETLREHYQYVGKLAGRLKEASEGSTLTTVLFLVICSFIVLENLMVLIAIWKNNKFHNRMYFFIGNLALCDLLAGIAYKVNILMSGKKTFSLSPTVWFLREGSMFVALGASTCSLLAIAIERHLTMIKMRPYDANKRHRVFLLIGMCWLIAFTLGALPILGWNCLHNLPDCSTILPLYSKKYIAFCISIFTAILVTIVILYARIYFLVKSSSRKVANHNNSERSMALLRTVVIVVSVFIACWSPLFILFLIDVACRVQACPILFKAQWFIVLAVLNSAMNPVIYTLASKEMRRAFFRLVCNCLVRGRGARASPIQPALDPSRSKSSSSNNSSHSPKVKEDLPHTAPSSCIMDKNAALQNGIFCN
* hit, by the source's call; ? = inconclusive; . = no result shown.

SMILES	S1P4 agonist	HSF-1 act	HSF1 inh	S1P4 antagonist	Hsp70 act	S1P3 antagonist
COc1c(Cl)cc(-c2noc(C)c2C(=O)NC(C)C)cc1Cl	2.7	18.0	-3.7	-10.6	0.0	-17.2
Cc1cc(C)n(S(=O)(=O)/C=C/c2ccccc2)n1	2.5	54.3*	53.5	4.4	-0.2	.
CN(C)/C=C(/C(=O)c1ccccc1)n1cncn1	1.1	-16.0	-10.9	-16.5	-0.3	-6.8
CN(C)CCCCNCCCNC(=O)/C=N\O	0.5	62.0*	26.1	10.1	-0.1	.
Cc1ccnc(Sc2ccc([N+](=O)[O-])cc2[N+](=O)[O-])n1	0.4	130.9*	96.5	-4.7	0.3	.
O=C(/C=C/c1ccc2c(c1)OCO2)c1ccccn1	-1.6	60.2*	34.8	-2.0	.	5.2
COC(=O)c1[nH]c2ccccc2c1NC(=O)/C=C/c1ccc2c(c1)OCO2	0.4	78.2*	23.9	-14.5	-0.2	-0.6
CC(/C=C/c1ccc2c(c1)OCO2)=N/NC(=O)c1ccncc1	-3.8	-76.5	-70.5*	15.2	.	7.9
N#Cc1c2c(c(NCc3ccco3)n3c1nc1ccccc13)CCC2	0.1	.	.	2.5	-0.2	42.7
Cc1ccc2nc(NC(=O)CSCC(=O)OCC(=O)c3ccccc3)sc2c1	-0.3	-74.3	-66.6*	-18.3	-0.6	-6.9
c1ccc(OCCSc2nc3ccccc3o2)cc1	3.4	-69.3	-61.3*	-3.8	-0.5	0.8
Clc1c(CSc2nc3ccccc3o2)nc2ccccn12	-2.0	86.6*	51.6	-9.2	0.5	27.2
COC(=O)c1cn(CCOc2ccc(C)cc2)c2ccccc12	-3.4	100.0*	45.2	-27.7	-0.3	.
CCNC(=S)N(Cc1ccco1)Cc1cc2cc(OCC)ccc2[nH]c1=O	0.8	70.7*	41.0	5.1	-0.1	9.0
C=CCNC(=O)C(=O)Nc1ccc2c(c1)N(S(=O)(=O)c1cccs1)CCC2	.	-5.4	-2.7	.	.	.
CCN(CC)CCN(C(=O)C1=COCCO1)c1nc2ccc(C)cc2s1	.	53.2*	23.7	.	.	.
Cc1ccc(NC(=O)CN2C(=O)NC3(CCCC3)C2=O)c(Cl)c1	.	-86.8	-83.8*	.	.	.
Cc1ccccc1C(=O)NC[C@@H]1CCCN2CCCC[C@H]12	.	-64.3	-56.1*	.	.	.
CC1CCCCC1NC(=O)/C=C/c1nc2ccccc2s1 (stereo unspecified)	-4.4	35.7	18.9	12.0	0.0	1.2
Cc1ccc(C(=O)OCC(=O)c2cc(C)n(CC3CCCO3)c2C)cc1 (stereo unspecified)	0.1	-42.8	-38.8	-23.8	0.1	-4.7
CCCC(NC(=O)COc1cc2c(c3oc(=O)cc(C)c13)CCC(C)(C)O2)C(=O)O (stereo unspecified)	.	-62.9	-55.0*	.	.	.
Cc1ccc(NC(=O)O/N=C/c2c(C)nn(C(C)(C)C)c2C)cc1Cl	1.5	-94.5	-93.4*	7.2	.	-12.3
Cc1cc([N+](=O)[O-])ccc1NC(=O)CCC(=O)N1CCCC1	.	6.8	-1.3	.	.	.
COc1ccccc1CNC(=O)N1CCN(S(=O)(=O)c2ccccc2)CC1	.	4.8	-1.0	.	.	.
O=C(NCCO[N+](=O)[O-])c1cccnc1	0.7	-12.1	0.4	-11.9	0.0	-3.0
SMILES	S1P4 agonist	HSF-1 act	HSF1 inh	S1P4 antagonist	Hsp70 act	S1P3 antagonist
COc1ccccc1OCC(=O)NNC(=O)Nc1ccccc1	.	0.5	-3.2	.	.	.
O=C(Nc1cccnc1)c1ccc(C(=O)Nc2cccnc2)cc1	-0.1	6.2	-11.8	6.1	-0.1	-13.5
Cc1ccccc1/C=N/NC(=O)c1sccc1C	0.0	55.2*	37.0	0.7	-0.1	-1.6
O=C(NCc1cccnc1)C(=O)NCC(c1ccco1)N1CCN(c2ccccc2)CC1 (stereo unspecified)	0.7	80.2*	41.1	-16.4	-0.3	-5.9
COCCn1c(C)cc(C(=O)COC(=O)c2ccccc2Br)c1C	0.7	-91.0	-90.1*	-26.4	-0.2	5.6
C[C@H](NC(=O)[C@@H]1CSC2c3ccccc3C(=O)N21)C(=O)NCCc1ccc(F)cc1 (stereo partly specified)	.	-1.4	7.1	.	.	.
N#C/C(=C\C=C\c1ccccc1[N+](=O)[O-])c1nc(-c2ccc3c(c2)OCO3)cs1	0.1	38.6	7.5	-4.2	0.1	.
c1ccc2oc(SCc3cn4ccccc4n3)nc2c1	1.9	64.0*	47.9	1.6	1.2	.
Cc1ccc(S(=O)(=O)Cn2nnnc2C(CC(C)C)N2CCN(C3CCCC3)CC2)cc1 (stereo unspecified)	.	-8.3	-7.3	.	.	.
CCCc1c(O)nc(SCC(=O)N2CCCCC2)[nH]c1=O	.	-0.9	-4.5	.	.	.
CCOC(=O)Cc1cnc(NC(=O)CSc2nc(C)c(CC)c(=O)[nH]2)s1	0.3	-11.4	-3.8	-1.5	0.0	7.1
CNC(=O)NC(=O)C(C)OC(=O)c1c2c(nc3ccccc13)/C(=C/c1cccs1)CC2 (stereo unspecified)	1.1	60.2*	21.4	10.2	-0.6	18.9
Cc1ccc(Nc2nc(CSc3nnnn3-c3ccccc3)cs2)cc1	-1.0	70.1*	31.3	3.5	-0.1	18.1
COCCOC(=O)c1c(NC(=O)CN2c3ccccc3CC2C)sc(C(N)=O)c1C (stereo unspecified)	1.1	12.4	9.9	-22.6	0.1	-6.8
O=C(N/N=C/c1ccc(O)cc1)c1[nH]c2ccc(Br)cc2c1-c1ccccc1	-0.6	-68.7	-58.1*	22.4	0.5	-6.0
Cc1cc(NC(=S)N(Cc2ccc(Cl)cc2)Cc2ccc(C(=O)O)cc2)ccc1Cl	1.6	80.1*	49.3	-27.3	0.4	-4.1
CC(=O)Nc1ccc(S(=O)(=O)NC2(C(F)(F)F)C(=O)Nc3c2c(=O)[nH]c(=O)n3Cc2ccco2)cc1 (stereo unspecified)	0.1	0.4	-9.9	-7.6	0.1	-12.9
Oc1[nH]c2ccccc2c1N=Nc1cccc(Cl)c1	.	68.9*	37.4	.	.	.
COc1ccc(-c2nc(-c3ccc(Br)o3)no2)cc1OC	2.1	56.7*	30.0	1.3	0.2	-4.0
CCN(C(=O)CN1C(=O)S/C(=C\c2cccc(Cl)c2)C1=O)C1CCS(=O)(=O)C1 (stereo unspecified)	.	?	30.6	.	.	.
COc1ccc(/C=C/C(=O)Nc2c(C)nn(C)c2C)cc1COc1ccc(Cl)cc1Br	0.0	-17.9	-3.5	-2.4	-0.3	.
COc1ccc(NC(=O)NCCC2=CCCCC2)cc1	1.9	72.1*	34.2	3.5	0.3	-8.2
O=C(Nc1ccc(S(=O)(=O)N2CCOCC2)cc1)c1ccc(Cl)cc1Cl	.	-73.9	-66.5*	.	.	.
CC(C)(C)C(=O)Nc1nc(-c2ccc3c(c2)OCO3)cs1	-0.5	53.9*	17.6	-18.1	0.0	.
CCOC(=O)C(CC)(CC)C(=O)/C=C/c1cccc(Br)c1	-1.4	251.0*	159.4	5.0	0.2	.
COc1ccc(C)cc1NC(=O)c1nn(-c2ccccc2)cc1OC	.	0.7	0.9	.	.	.
Cc1cc(C(=O)CSc2nnc(-c3cccs3)o2)c(C)n1-c1ccccc1	-0.1	-76.2	-73.1*	-6.2	-0.1	-14.2
CCN(C(=O)CN1C(=O)S/C(=C\C=C\c2ccccc2)C1=O)C1CCS(=O)(=O)C1 (stereo unspecified)	.	86.3*	66.8	.	.	.
COc1cc(CN2CCN(C(=O)c3ccccc3F)CC2)cc(OC)c1OC	.	9.1	-1.5	.	.	.
CCn1cc(CNC(=O)c2cc(-c3cc(OC)ccc3OC)nc3ccccc23)c(C)n1	0.7	13.5	-11.0	-6.7	-0.1	-4.8

Screening data (PubChem)
